# Screens as filed in PubChem.
# L3MBTL1 block – L3MBTL1 (human) inhibition; Q9Y468; AlphaScreen L3MBTL1–H3K9me1 peptide binding; Potency, µM (titrated, usually from 57.1 µM), without a hit: at the top dose activity, negative = inhibition, actives largely listed as inhibitors; 230,000 tested, 0.66% active; note: % is set by controls: 0 for no effect and ±100 for the full control effect; nearly all actives have a fitted effect of over 60% in size
#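 Read-out is AlphaScreen signal from streptavidin donor and nickel chelate acceptor beads (10 ug/mL final each) bridging L3MBTL1 (50 nM) and biotinylated K9-monomethylated H3(1-15) peptide (75 nM), after 30 min compound exposure at room temperature.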
# JMJD2A Tudor – JMJD2A Tudor domain (human) inhibition; O75164; AlphaScreen JMJD2A-Tudor / H3K4me3 peptide binding; Potency, µM (doses to about 114 µM), for the others: at the highest dose activity change, negative = inhibition, usual class: inhibitors; 390,000 tested, 4.4% active; AID 504339; note: % is set by controls: 0 for no effect and ±100 for the full control effect; nearly all actives have a fitted effect of over 50% in size
# Sfp PPTase inh – inhibitors of Bacillus subtilis Sfp phosphopantetheinyl transferase; Q9F4F7; Biochemical Sfp PPTase activity, qHTS; Potency, µM, without a hit: largest response in the series, negative = inhibition, hits mostly inhibitors; 310,000 tested, 3.5% active; AID 1490;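 note: the enzyme is Sfp with the accession as filed and its product quenches rhodamine fluorescence; 0% = enzyme reaction without inhibitor and -100% = no enzyme wells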
#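 Step 1, compound plus 15 nM Sfp-PPTase, 15 min, room temperature. Step 2, add rhodamine-CoA (5 uM) and BHQ-2-YbbR (12.5 uM). Step 3, read 525/598 nm fluorescence at 0 and 30 min.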
# BAZ2B block – inhibitors of human BAZ2B bromodomain | Q9UIF8 | AlphaScreen BAZ2B-H3K14Ac peptide displacement | Potency, µM (top dose mostly 114 µM), without a hit: top-dose activity change, negative = inhibition, most hits filed as inhibitors | 360,000 tested, 4.4% active | AID 504333; note: % is set by controls: 0 for no effect and ±100 for the full control effect; nearly all actives have a fitted effect of over 60% in size
#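 BAZ2B (50 nM) with biotin-H3(5-23)K14Ac peptide (50 nM) in PBS pH 7.4, 0.01% Tween-20, preformed 30 min, then compound 30 min at room temperature; top concentration 110uM. AlphaScreen streptavidin donor/nickel chelate acceptor beads (10 ug/mL final), 20 min dark, signal read.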
# HP1b chromo inh – inhibitors of HP1-beta chromodomain binding to methylated histone tails. P83916. AlphaScreen HP1-beta / biotin-H3K9me3 peptide binding. Potency, µM (highest dose often 114 µM), for the others: at the top dose activity change, negative = inhibition, actives largely listed as inhibitors. 390,000 tested, 0.56% active. AID 540317; note: nearly all actives have a fitted effect of over 70% in size
# Target sequence (P83916 whole entry, looked up): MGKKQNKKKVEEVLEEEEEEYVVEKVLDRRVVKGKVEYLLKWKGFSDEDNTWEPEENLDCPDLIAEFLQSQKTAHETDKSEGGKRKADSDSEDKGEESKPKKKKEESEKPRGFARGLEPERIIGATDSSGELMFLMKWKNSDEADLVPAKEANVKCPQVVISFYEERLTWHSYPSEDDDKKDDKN
#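 Compound inhibition of the preformed complex between 50 nM HP1-beta and 50 nM biotinylated H3K9me3 peptide was read by AlphaScreen. Buffer was PBS pH 7.4 with 0.01% Tween-20. Incubations ran 30 min at room temperature, with 10 ug/mL donor/acceptor beads.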
# G9a inh – G9a (human) methyltransferase inhibition; Q96KQ7; G9a H3K9 monomethylation, AlphaScreen, 2 h; Potency, µM (series often up to 102 µM), for the others: at the top dose activity, negative = inhibition, hits mostly inhibitors; 350,000 tested, 8.8% active; note: % is set by controls: 0 for no effect and ±100 for the full control effect; nearly all actives have a fitted effect of over 75% in size
# Target sequence (Q96KQ7 913-1193 limits assumed): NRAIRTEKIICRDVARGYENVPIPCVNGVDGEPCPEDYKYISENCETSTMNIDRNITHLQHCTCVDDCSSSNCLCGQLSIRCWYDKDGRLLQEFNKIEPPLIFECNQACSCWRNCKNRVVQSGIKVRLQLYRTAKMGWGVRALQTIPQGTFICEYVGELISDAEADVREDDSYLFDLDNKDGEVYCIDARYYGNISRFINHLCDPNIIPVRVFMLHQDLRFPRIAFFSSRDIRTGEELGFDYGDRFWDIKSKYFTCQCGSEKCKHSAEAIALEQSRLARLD
#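 Using a bead-based AlphaScreen, monomethylated H3K9 product from 2 h room-temperature reactions (G9a 20 nM, peptide 500 nM, SAM 20 uM) was detected with 0.5 ug/mL rabbit anti-H3K9me1 antibody.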
# The depositor's hits bear a star; ? = inconclusive; . = no result shown; [ ] = remark or other dose. Rows were chosen to be rich in hits. Some 12% of all compounds tested hit in one or more screens of this group. Calls come from the whole dose curve; as a rule, active = well fitted curve in the direction sought with a large enough effect; inconclusive = small, poorly fitted or top-dose-only effect, or another doubt; inactive = no such curve, though single readings can be large; an effect the other way counts as inactive or inconclusive. Potency is the fitted concentration of half-maximal effect.
SMILES,L3MBTL1 block,JMJD2A Tudor,Sfp PPTase inh,BAZ2B block,HP1b chromo inh,G9a inh
CCN(Cc1ccccc1)C(=O)CCc1nc(CN2CCN(C(=O)c3ccc([N+](=O)[O-])cc3)CC2)no1,.,-10.3%,9.2%,-33.4%,36.2%,79.4µM*
CCOC(=O)c1c(N)sc(C(O)(C(F)(F)F)C(F)(F)F)c1-c1ccc(OC)cc1OC,-3.8%,-23.3%,-5.4%,?,26.0%,79.4µM*
Cc1ccccc1NC(=O)c1c(NC(=O)C(F)(F)F)sc2c1CCCCC2,.,-20.9%,.,-14.1%,12.5%,8.91µM*
COc1ccccc1N1CCN(c2ncnc3c2nnn3C)CC1,.,-22.1%,.,-7.7%,39.6%,-23.6%[59 µM]
O=C(Nc1ccccc1)c1ccc(S(=O)(=O)N2CCOCC2)cc1,.,-5.4%,16.7%,-20.1%,5.7%,13.0%[12.7 µM]
COc1ccccc1-c1nc(C#N)c(N2CCN(Cc3ccccc3)CC2)o1,.,?,?,28.2µM*,14.1µM*,?
CC(=Nc1ccccc1)C1=C(O)CSC1=O,.,-17.8%,?,?,-5.3%,50.1µM*
CCOc1nc(NCc2ccco2)nc(Nc2ccc(OC)cc2)n1,.,-16.4%,2.2%,50.1µM*,-7.3%,?
CCOc1ccc(N2CC(NC(=O)C3CCCCC3)CC2=O)cc1 (stereo not given),.,-8.8%,.,3.1%,26.3%,8.4%[59 µM]
COc1ccc(OC)c(NC(=O)N2CCN(S(=O)(=O)c3ccc4c(ccn4C)c3)CC2)c1,.,?,.,?,-10.9%[57 µM],-31.9%[59 µM]
COc1ccc(NC(=O)CNc2ccccc2N2CCCC2=O)cc1S(=O)(=O)N1CCOCC1,-0.2%,-3.8%,.,6.6%,17.3%,?
O=C(O)C(Cc1ccccc1)N1C(=O)/C(=C/c2cccs2)SC1=S (stereo not given),-15.7%,?,-21.7%,?,-9.2%,22.4µM*
CCOC(=O)CON1C(=O)C(=O)N(OCC(=O)OCC)[C@H]2CCCC[C@H]21,.,2.8%,12.0%,3.4%,23.5%,?
COC(=O)c1cnn2c(C)c(Cc3c(C)cc(C)cc3C)c(C)nc12,.,-15.9%,.,2.2%,29.7%,-17.3%[59 µM]
CCOc1cc(-c2nnc(SCC(=O)Nc3ccc(F)c(F)c3)nc2-c2ccc(OC)c(OCC)c2)ccc1OC,.,-16.2%,.,?,23.4%,12.6µM*
COC(=O)c1ccc(N2C(=O)CC(SCC(=O)Nc3ccc(OC)cc3)C2=O)cc1 (stereo not given),.,-8.9%,-19.4%,-0.2%,34.7%,.
CC(C(=O)Nc1ccccc1C(=O)N1CCOCC1)N(c1ccc(Cl)cc1)S(C)(=O)=O (stereo not given),5.1%,11.2µM*,7.2%,-13.9%,?,4.3%
CN(C)C1=NC(=O)/C(=C/c2ccc(-c3ccc(S(N)(=O)=O)cc3)o2)S1,-3.1%,.,35.5µM*,?,.,7.08µM*
COc1ccc(Cl)cc1NC(=O)c1cc2ccc3ccc(C)[nH]c3c2n1,.,-18.8%,.,4.5%[57.1 µM],1.8%,?
CC(=O)c1cccc(OCC(=O)NC2CCCCCC2)c1,4.1%,2.3%,.,-1.9%,41.2%,?
CCOc1ccc(N(C(=O)OC(C)(C)C)C(=O)c2ccc(O[Si](C)(C)C(C)(C)C)cc2)c(I)c1,.,-22.8%,-6.0%,.,-5.3%,.
COC(=O)c1c(NC(=O)c2c(OC)cccc2OC)sc2c1CCCC2,.,-7.8%,.,7.8%,-25.7%,?
CCOc1ccccc1NC(=O)C1CCN(S(=O)(=O)c2ccc3[nH]c4c(c3c2)CCCCC4)CC1,.,-19.5%,.,-11.2%,23.6%,-39.6%[59 µM]
CC1CN(C2CCN(C(=O)c3ccccc3)CC2)CC(C)O1 (stereo not given),.,1.26µM*,-7.9%,56.2µM*,?,2.51µM*
Cc1cccc(CNC(=O)c2ccc(NC(=O)N3CC(C)Sc4ccccc43)cc2)c1 (stereo not given),.,-1.7%,.,-1.6%,33.7%,7.8%[59 µM]
SMILES,L3MBTL1 block,JMJD2A Tudor,Sfp PPTase inh,BAZ2B block,HP1b chromo inh,G9a inh
O=C(O)c1cccc(Cn2c(Cl)c(/C=N/NC(=O)c3ccc(O)cc3)sc2=O)c1,.,-11.0%,25.1%,-14.3%,9.8%,?
Cc1ccc(C(=O)Nc2ccc3oc(-c4ccccc4C)nc3c2)cc1,.,-3.3%,.,-11.6%,51.5%,1.7%[59 µM]
Cc1ccc(S(=O)(=O)NC(=O)O[C@@H]2C(=O)c3cc(Br)ccc3O[C@H]2c2ccc3c(c2)OCO3)cc1,.,.,8.8%,.,.,.
O=C(CCC(=O)Nc1ccccc1)N/N=C/c1ccco1,-4.6%,-10.8%,12.5%,7.5%,12.1%,19.5%[59 µM]
O=[N+]([O-])c1cc(C(F)(F)F)ccc1NCC1CCCO1 (stereo not given),-4.2%,?,9.5%,-1.7%,-8.5%,5.5%
Cc1ccc(C(C(=O)NCC2CCCO2)N(Cc2ccccc2)C(=O)c2ccc(-c3ccccc3)[nH]2)o1 (stereo not given),-24.9%,?,-11.4%,39.8µM*,-19.5%,-5.6%[59 µM]
O=C(COC(=O)c1cc([N+](=O)[O-])ccc1N1CCOCC1)Nc1c(Cl)cccc1C(F)(F)F,.,-5.9%,0.0%,-7.9%,19.9%,71.2%
O=[N+]([O-])c1ccc(C=Nc2cccc3ccccc23)s1,?,39.8µM*,-1.6%,15.8µM*,12.6µM*,10µM*
O=C(NCCOc1ccc(F)cc1)C1CCC(=O)N(CCN2CCOCC2)C1 (stereo not given),.,2.2%,11.9%,-33.8%,-10.9%,44.7µM*
O=C(Cc1ccccc1)NCC(=O)N/N=C/c1ccc([N+](=O)[O-])s1,.,-11.7%,9.5%,-3.8%,1.9%,-6.8%
O=C(NCc1ccccc1)C1CC(=O)N(C2CCCCCC2)C1 (stereo not given),.,-9.0%,16.2%,-14.0%,42.8%,-5.8%[59 µM]
CC(C)(C)NC(=O)C(c1ccc(F)cc1)N(CCc1ccccc1)C(=O)c1ccn[nH]1 (stereo not given),11.7%,28.2µM*,9.1%,-17.6%,-17.3%,24.5%[12.7 µM]
CC(C)CC(C(=O)Nc1oc(-c2ccco2)c(-c2ccco2)c1C#N)N1C(=O)c2ccccc2C1=O (stereo not given),?,?,39.8µM*,31.6µM*,-24.9%,22.4µM*
COc1ccc(C(=O)Oc2ccc(C(c3c(C)[nH][nH]c3=O)c3c(C)[nH][nH]c3=O)cc2OC)cc1,.,?,.,?,15.1%,-31.8%[59 µM]
COc1cc2c(cc1OC)CN(Cc1cc(=O)n3c(-c4ccccc4)csc3n1)CC2,.,-20.4%,-17.3%,-3.8%,32.4%,25.1µM*
Cc1cc(C)c(-c2cc(NC(=O)COC(=O)c3ccc(NC(=O)CC#N)cc3)n(-c3ccccc3)n2)cc1C,-11.2%,-19.2%,.,0.6%,5.7%,?
COc1ccc(CCNc2oc(COc3ccc(Cl)cc3)nc2C#N)cc1OC,.,?,.,20µM*,-20.8%,?
COc1cc(NC(=O)C(OC(=O)CNC(=O)c2ccccc2)c2ccccc2)cc(C(F)(F)F)c1 (stereo not given),.,-14.4%,.,.,.,.
C/C(=N\NC(=O)c1ccco1)c1ccc(NC(=O)c2cccs2)cc1,-2.0%,-16.3%,-7.3%,5.1%,3.8%,1.4%[59 µM]
Cc1cc2c(s1)c1cnn(Cc3ccc(Cl)c(F)c3)c(=O)c1n2C,.,-24.7%,.,.,.,.
CCn1cc(C(=O)N2CCN(c3ccc(F)cc3)CC2)c(=O)c2cc(S(=O)(=O)N3CCOCC3)ccc21,.,-1.0%,.,.,36.8%,-12.1%[59 µM]
Cc1cc(C)nc(SCC(=O)NN=C2CCCC2)n1,.,17.8µM*,13.6%,-18.9%,?,11.7%[59 µM]
O=C(O)Cc1sc(NCc2ccco2)nc1-c1ccccc1,36.8%,-24.7%,25.1µM*,?,12.4%,.
